Data from PubChem BioAssay AID1778 (Sanford-Burnham Center for Chemical Genomics, 2009).
About 260 (0.09%) of roughly 290,000 compounds were called active. No stated cut-off is given here; in the data, active means inhibition above about 50%; inactive means the rest. The entries come from a sample that favours actives as a whole. Potency and affinity values are given separately.

Target: Kappa-type opioid receptor (Homo sapiens) (UniProt P41145)
Experiment: KOR antagonists, beta-arrestin recruitment, cell-based, luminescence, uHTS (AID 1778)
Conditions: antagonist mode, stronger effect = higher value; at 10 µM unless noted

Sequence of Kappa-type opioid receptor (Homo sapiens) (P41145 whole entry, looked up): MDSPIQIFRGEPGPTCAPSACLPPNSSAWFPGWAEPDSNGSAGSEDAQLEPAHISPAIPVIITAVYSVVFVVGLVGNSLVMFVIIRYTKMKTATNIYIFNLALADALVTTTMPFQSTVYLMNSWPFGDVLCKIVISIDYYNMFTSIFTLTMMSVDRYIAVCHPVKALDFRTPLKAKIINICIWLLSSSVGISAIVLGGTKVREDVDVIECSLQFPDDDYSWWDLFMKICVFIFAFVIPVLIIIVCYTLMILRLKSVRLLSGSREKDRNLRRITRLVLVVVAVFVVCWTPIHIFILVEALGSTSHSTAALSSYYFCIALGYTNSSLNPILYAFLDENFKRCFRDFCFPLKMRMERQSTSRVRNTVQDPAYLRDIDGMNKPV

| SMILES | inhibition |
| --- | --- |
| COc1cc(/C=N/n2nnnc2N)ccc1OC(C)C | 26.9% (inactive) |
| COc1cc2c(cc1OC)C1(CCCC1)CNC2C (stereo unspecified) | 7.4% (inactive) |
| CCCCN(CCCNC(=O)C1CCN(S(=O)(=O)N2CCOCC2)CC1)Cc1ccccc1 | 28.7% (inactive) |
| O=C(O)c1ccccc1S(=O)(=O)NCC(O)COc1ccc(Br)cc1 (stereo unspecified) | 22.9% (inactive) |
| Cc1cccc(C(=O)c2ccccc2C(=O)O)c1 | 19.6% (inactive) |
| C/C(=N\Nc1ncc(Cl)cc1Cl)c1ccc(C#N)cc1 | -10% (inactive) |
| O=C(c1ccccc1)c1ccc(Sc2ccc([N+](=O)[O-])cc2)cc1 | 10.8% (inactive) |
| O=C(CCc1ccccc1)Nc1nnc(-c2ccc3c(c2)OCCO3)o1 | 11.2% (inactive) |
| O=C(O)CCC(=O)N1N=C(c2cccs2)CC1c1cccc([N+](=O)[O-])c1 (stereo unspecified) | -24.4% [at 20 µM] (inactive) |
| CCN1CCN(CC(=O)N2N=C(c3cccs3)CC2c2ccc(F)cc2)C(=O)C1=O (stereo unspecified) | 0.6% (inactive) |
| O=[N+]([O-])c1cc(Cl)c2cccnc2c1O | 1.5% [at 20 µM] (inactive) |
| COc1ccc(CNC(=O)C2CCN(S(=O)(=O)c3cccc4nonc34)CC2)cc1 | -3.2% (inactive) |
| O=C(O)CCCc1c(-[n+]2ccccc2)[nH]c2ccccc12 | 5.9% (inactive) |
| O=C(NCCc1ccccc1)C1CC(=O)N(C2CCCC2)C1 (stereo unspecified) | -27.2% (inactive) |
| Cc1[nH]nc2c1C(c1ccccc1F)CC(=O)N2 (stereo unspecified) | -21.3% (inactive) |
| O=C(C(Sc1ccccc1)c1ccc(Br)cc1)N1CCOCC1 (stereo unspecified) | 20.5% (inactive) |
| Oc1[nH]c(=S)sc1C=C1N=c2ccccc2=N1 | 6.5% (inactive) |
| CN(C)S(=O)(=O)c1cccc(NC(=O)c2cc(=O)[nH]c3ccccc23)c1 | -14.8% [at 20 µM] (inactive) |
| COc1ccc(C(c2nnnn2C2CCCC2)N2CCC(C)CC2)cc1 (stereo unspecified) | -3% (inactive) |
| CCOC(=O)c1ccc(N/N=C/c2cc(Br)cc([N+](=O)[O-])c2O)cc1 | 60.8% [at 20 µM] (active) |
| O=S(=O)(Nc1cccc2ccccc12)c1ccccc1 | -10.6% (inactive) |
| O=C(Nc1ccccc1Oc1ccsc1C(=O)O)c1ccccc1 | 11% (inactive) |
| Oc1[nH]c2ccccc2c1C=Nc1ccc2c(c1)OCO2 | -33.1% (inactive) |
| COCCN=c1scc(-c2ccc3c(c2)NC(=O)CO3)n1/N=C(\C)c1ccc(O)cc1 | 15.8% (inactive) |
| C/C(=N\NC(=O)COc1ccccc1-c1ccccc1)c1cccnc1 | -42.8% (inactive) |
| NNC(=O)c1ccc(CSc2cccc3cccnc23)cc1 | -21.6% (inactive) |
